GSH fluor – compound fluorescence on glutathione beads, profiling panel, artefact control, biophysical, 488/530 nm, flow cytometry; fluorescence (KMESF) at 10 µM; GSH beads flow cytometry, compound fluorescence 488/530 nm; hits give high values; 0.25% of 190,000 active; in the data active means fluorescence above about 89;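 further: glutathione beads carrying GST-tagged Bcl family fusion proteins plus one bare bead set; values are compound well signal with DMSO vehicle wells as background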
EP2 mod – EP2 receptor modulators, cAMP readout, primary screen, cell-based, HTRF cAMP, PGE2 stimulation | Prostaglandin E2 receptor EP2 subtype (Homo sapiens), P43116 | EP2-expressing cells, cAMP HTRF FRET, PGE2 co-stimulation | induction, % at 25 µM | 0.83% of 260,000 active;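 active means compounds whose cAMP rise, as percent of the full-agonist control response, exceeds 60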;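 further: rat C6 glioma line stably carrying human EP2 under a CMV promoter; the protocol text gives 20 µM as final concentration; 100% = response of wells given 1 µM PGE2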
Target sequence (P43116 whole entry, looked up): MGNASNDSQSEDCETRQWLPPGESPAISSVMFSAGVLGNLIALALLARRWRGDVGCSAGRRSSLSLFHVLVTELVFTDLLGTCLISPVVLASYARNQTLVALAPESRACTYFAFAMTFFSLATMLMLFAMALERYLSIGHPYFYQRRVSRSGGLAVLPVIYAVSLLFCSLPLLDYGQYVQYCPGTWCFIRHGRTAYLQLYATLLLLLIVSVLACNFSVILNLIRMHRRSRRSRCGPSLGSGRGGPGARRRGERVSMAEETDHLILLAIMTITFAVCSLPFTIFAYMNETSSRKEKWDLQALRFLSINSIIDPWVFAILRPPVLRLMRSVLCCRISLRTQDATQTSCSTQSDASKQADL
HMGR II inh – inhibitors of E. faecalis class II HMGR, primary screen, biochemical, Enterococcus faecalis | HMG-CoA reductase (Enterococcus faecalis, mvaE) | purified E. faecalis HMGR, NADPH absorbance 340 nm kinetic | inhibition, % at 10 µM | 0.41% of 190,000 active | AID 1066, 2008;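 active means inhibition above a set limit, the median over all tested compounds plus 3 SD, cut at about 9.5% in these data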;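 further: enzyme runs in reverse so mevalonate oxidation gives rising NADPH absorbance; 0% = complete reaction with DMSO and 100% = background rate lacking mevalonate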
PGE2 EP2 inh – human EP2 receptor antagonists, primary screen, TR-FRET cAMP, C6 glioma cells; Prostaglandin E2 receptor EP2 subtype (Homo sapiens), P43116; C6 glioma cells expressing human EP2; cells stimulated with saturating PGE2; inhibition, % at 25 µM; 0.52% of 260,000 active; AID 1422, 2008;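 active means percent inhibition above 40 after rounding to a whole number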;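 further: rat C6 glioma host cells with rolipram phosphodiesterase inhibitor present; the protocol text gives 20 µM as final concentration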
Avidin fluor – green autofluorescence of compounds with avidin beads – biophysical, 488/530 nm, flow cytometry, artefact control, profiling panel; compound fluorescence 488/530 nm; hits give high values; fluorescence (KMESF) at 10 µM; 0.38% of 220,000 active; in the data active means fluorescence above about 47
* = called active by the depositor; . = no result given. Sampled rows, rich in hits. Any-hit rate of the full collection: about 2.1%.

SMILES	GSH fluor	EP2 mod	HMGR II inh	PGE2 EP2 inh	Avidin fluor
COc1ccc(NC(=O)c2cncc(Br)c2)c(S(=O)(=O)N2CCOCC2)c1	21	-23.4	11.4*	12.3	8
Fc1ccccc1-c1nc(NCc2ccccc2)c2ccccc2n1	.	37.0	.	7.3	8
O=C(CCCOc1ccc(Cl)cc1Cl)N1CCCc2ccccc21	250*	21.8	-2.5	11.6	4
O=C(O)CC[P+](c1ccccc1)(c1ccccc1)c1ccccc1	.	11.2	.	47.4*	.
COc1ccc(N2C(=O)CC(N3CCN(S(=O)(=O)c4ccc(Cl)cc4)CC3)C2=O)cc1 (stereo unspecified)	14	-14.5	9.6*	7.2	22
COCCN(C(=O)C1CCCCC1)c1nnc(-c2cccc(C)c2)s1	.	-0.8	.	7.7	.
COC(=O)N1N=C(c2ccccc2)CC1(O)C(F)(F)F (stereo unspecified)	52	-18.2	-3.7	12.3	7
CCN(CC)C(=O)CN1CCC(n2c(C)nc3sc(C)c(C)c3c2=O)CC1	.	-45.4	.	5.1	.
COc1cccc(C(=O)N2N=C(c3ccccc3)CC2(O)C(F)(F)F)c1 (stereo unspecified)	4	47.6	-2.7	7.8	14
CCOc1ccc2[nH]c(=O)c(CN(CC3CCCO3)C(=S)NC3CCCCC3)cc2c1 (stereo unspecified)	.	69.8*	.	12.7	.
COCCn1nnnc1C(c1cc2cc(OC)c(OC)cc2[nH]c1=O)N1CCC(C)CC1 (stereo unspecified)	.	-15.3	.	13.5	.
COCCN1C(=O)c2ccccc2C(C(=O)NCc2ccco2)C1c1c[nH]c2ccccc12 (stereo unspecified)	24	26.1	-0.5	10.4	47*
CCCCSc1cnn(-c2ccccc2)c(=O)c1SCCCC	14	9.4	-3.2	16.6	21
O=C(Nc1nc(-c2cccs2)cs1)c1ccc(Cl)cc1	26	7.5	-2.8	3.6	37
CCCCc1n[nH]c(=S)n1Cc1ccccc1	8	19.1	-2.6	11.0	11
COc1ccc(CNS(=O)(=O)c2ccc(S(=O)(=O)N3CCCCC3)cc2)cc1	.	.	.	8.7	.
c1ccc2c(c1)C(=Nc1ccc(N=C3c4ccccc4-c4ccccc43)cc1)c1ccccc1-2	.	-8.1	.	44.5*	.
Cc1c(C(=O)O)sc(=S)n1-c1ccc(Cl)cc1	36	10.0	-0.5	7.2	13
O=C(COc1ccc(Cl)cc1)N(Cc1ccccc1)c1ccccn1	22	37.4	1.9	7.3	12
Cc1cc(-c2ccccc2)nc(N(C)N)c1S(C)(=O)=O	15	-10.4	11.0*	3.1	9
Cc1ccc2nc(/C(C#N)=C\c3ccc([N+](=O)[O-])o3)[nH]c2c1	22	-39.6	-8.8	64.4*	13
CCOC(=O)/C=C/C(=O)Nc1cccc([N+](=O)[O-])c1	10	-1.4	1.4	130.9*	4
COCCNC(=S)N1C2CCCC1CC(NC(=O)c1ccc(C)cc1)C2 (stereo unspecified)	.	-70.4	.	8.0	.
CC(C)(C)n1nc(-c2ccc(Cl)cc2)c2c(N)ncnc21	16	40.6	1.8	8.7	33
CC(=O)C(C(C)=O)c1c(Cl)c(O)c(O)c2c(C(=O)c3ccccc3)coc12	7	-27.3	-3.5	56.6*	7
SMILES	GSH fluor	EP2 mod	HMGR II inh	PGE2 EP2 inh	Avidin fluor
COc1ccccc1CN1CCN(C(=O)c2ccc(OC)c(OC)c2)CC1	.	-46.1	.	3.4	.
CCOC(=O)C1=C(CSc2nc(CC)c(C)cc2C#N)OC(N)=C(C#N)C1c1ccc(OC)cc1 (stereo unspecified)	10	-21.4	-6.2	7.7	12
O=C(NNC(=O)C1CCN(S(=O)(=O)c2ccc(Cl)cc2)CC1)c1ccncc1	15	9.8	13.4*	6.5	12
COc1cc2c(c3oc(-c4ccccc4)cc(=O)c13)C=CC(C)(C)O2	22	-12.5	-3.7	49.5*	7
Clc1nssc1=Nc1ccc(Br)cc1	11	-90.3	4.6	9.7	5
CCCCc1nc2sc3c(=O)[nH]cnc3c2c2c1CCCC2	.	60.7*	.	10.0	7
CCC(=O)N(C)c1nc(-c2ccccc2)cs1	.	-38.2	.	11.1	.
COC(=O)/C(C)=C/CC12OC(C)(C)C3CC(C=C4C(=O)c5cc6c(c(CCC(C)(C)Cl)c5OC431)OC1(C)CCC(=C(C)C)C6C1)C2=O (stereo unspecified)	.	0.5	.	13.4	.
CC(C)(C)n1nnnc1SCC(=O)Nc1nn(-c2ccccc2)nc1C(N)=O	7	51.1	10.0*	5.6	20
O=C(Cn1nc(C(F)(F)F)c2c1CCC2)N1CCCc2ccccc21	.	-13.7	.	8.0	.
CCSc1cnn(-c2ccccc2)c(=O)c1SCC	9	2.9	-3.1	136.2*	12
CC(=O)Oc1ccc(N2C(=O)C3C(C2=O)C2(C)C=CC3(C)O2)cc1 (stereo unspecified)	.	.	.	135.8*	.
Cc1[nH]c2ccccc2c1C(c1ccncc1)N1CCN(c2ccccc2F)CC1 (stereo unspecified)	10	-40.8	-0.9	7.4	92*
CCCn1c(N)c(C(=O)CSc2nnc(C)n2Cc2ccccc2)c(=O)n(C)c1=O	51	20.8	0.4	5.9	10
Cc1nc(SCc2c(F)cccc2Cl)c2c(=O)n(C)c(=O)n(C)c2n1	14	62.2*	-8.9	7.9	7
CCOc1ccc2c(ccc(/C=C/c3cc(C)c4cccnc4c3O)[n+]2C)c1	.	49.6	.	51.8*	.
COc1cc(C(O)CO)ccc1O (stereo unspecified)	.	8.5	.	15.9	.
COc1ccc(CCNC2=CC(=O)N(c3ccc(F)cc3)C2=O)cc1	9	0.7	14.4*	9.1	18
O=C(COC(=O)Cn1cnc2ccccc21)NCCc1ccc(Cl)cc1	16	24.6	0.6	11.1	39
O=C1Nc2ccccc2/C1=C/C(=O)c1cccs1	11	-56.0	-1.9	68.5*	12
COc1ccc(CNC(=O)c2cnn3c(C(F)F)cc(C)nc23)cc1	11	-6.0	-4.8	20.6	94*
Cc1cccnc1NC(=O)Cn1nc([N+](=O)[O-])cc1C	22	13.0	13.8*	11.4	9
O=C(/C=C\Nc1ccc(Cl)cn1)c1ccc(Br)cc1	14	2.4	10.9*	5.9	9
NC(=O)C(F)(F)C12OC3C4C5CC(C6C5C3C61)C42 (stereo unspecified)	75	3.2	-3.0	106.1*	6
CCCNc1[nH]c(=O)n(C)c(=O)c1N=O	8	-48.1	-6.4	12.5	69*
COC(=O)C1=C(CSc2nc3c(cc2C#N)CN(C)CC3)OC(N)=C(C#N)C1c1ccc(F)cc1 (stereo unspecified)	26	-22.1	14.0*	5.9	5

From PubChem BioAssay
